In the supplement of paper PMC6555819:

The sequences below were run on VDR:RXRa (NR concentration 270 nM, RXRa partner concentration 90 nM) (assay: PBM binding z-score (relative to random genomic background probes); higher = stronger binding; sequences stand for … in GC…GCGATTGACAGCGTAGAATGAAGG).
Procedure: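 Protein-binding microarray (Agilent 4x180K custom design, double-stranded 60-nt probes: 5' GC cap, 34-nt variable region, 24-nt constant primer region; full probe sequence given). Purified or IVT nuclear receptor:RXRα heterodimers (3:1 NR:RXRα, mostly 270:90 nM) or homodimers were incubated for 1 h in PBS with 2% milk and no ligand, then detected with Alexa488 antibodies. Fluorescence from o1-orientation probes (~5 replicates averaged) was converted to z-scores against 500 random hg19 background probes. Variable regions are seed direct-repeat (DR0–DR5) sites, all their single-nucleotide variants and half-site ablations.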
ACTCAAAGTTCAGGACGAGGTAACGTAAAGCACG gave a PBM binding z-score of 3.22.
In the case of CTACCAAGGTGAACAAGGTCTTTGATTACTATTC, the PBM binding z-score was 3.6.
With CAAACTAGGTCACGAAAGATCAAAGTCGAATGAC the PBM binding z-score was 3.03.
TCTGCTAGGTCAACGATGATCAGCTAATCTGCTA showed a PBM binding z-score of 1.17.
Sequence CCAGACAGGTGAGAAGGTGACTCAGCCTCGATTA has a PBM binding z-score of -0.0388.
Sequence TCTTGCAGATCAAAGGTTAAGAAAGCCGAAGCCT has a PBM binding z-score of 1.3.
Sequence ACTTACGGGTCAACGAGGTTACAGCACGCGTATA has a PBM binding z-score of 7.79.
ACTATTTGTTGACTTAGGGCAACCGATACGACGC was tested, and the PBM binding z-score was 0.227.
TATAGTTGGTCAAAGGTCACACACTCGAAATGCG was tested, and the PBM binding z-score was 5.53.
Work on AGTCAAAGTTCATCTAGGTAACCTAAGATATGCT yielded a PBM binding z-score of 5.11.
With CCTCGGAGGACAACAGTAGGTCAGAGCTGCCAGA the PBM binding z-score was 0.152.
In the case of AGAACGAGGGCACGCTGCGTTGATAGCAGAGTAG, the PBM binding z-score was 0.741.
With CCTGCTAGGTCATGGTCAGTTAATCTACAGTATG the PBM binding z-score was 2.28.
In the case of ATCGAAAGGTCGACGAGGTGAGTGTACACCGTTT, the PBM binding z-score was 5.55.
Work on AGAATGAGGTTATACGTAGATCAGTGAAGAAAGT yielded a PBM binding z-score of 1.31.
In the case of ACTAGTTGGTCAGCTGAGGTCACACAGAATTCGG, the PBM binding z-score was 4.42.
CCTATTGGGCCAAAGGTCATTGATTCCAATGCTC gave a PBM binding z-score of 4.66.
CCGACGGGGGCATAAGGTTACCATAAGCCAGCCC was tested, and the PBM binding z-score was 3.5.
For ATCGACAGGTCGAGGTGAGTATAGAGAAAGGGAA, the PBM binding z-score was 0.389.
AGAACGAGGGCACGCTGAGTTGGTAGCAGAGTAG gave a PBM binding z-score of 1.34.
TTACCAAGATGAAGGTCGTTGATCCCTCTGTAGA gave a PBM binding z-score of 0.991.
Work on CCGACTGCGGCATAAGGTTACCATAAGCCAGCCC yielded a PBM binding z-score of 0.0281.
Sequence AGATTGAGGTTAAGATCAGGGAAACAGAATACAT has a PBM binding z-score of 1.42.
TTACCAAGGTGAAGGTCCTTGATCCCTCTGTAGA gave a PBM binding z-score of 0.388.
Work on CCGACTGGGACATAAGGTTACCATAAGCCAGCCC yielded a PBM binding z-score of 0.181.
CAAACTAGGTCACAGAGGCCAAAGTCCGTGCGTA gave a PBM binding z-score of 6.5.
With ATCGCAAGGTCGTGAGGTGAGTATACAGAAAGGC the PBM binding z-score was 2.33.
GCATATAGGTAATACAAGGTGAAAGTTCGATTGT was tested, and the PBM binding z-score was 1.17.
With ATCGAAAGGTCGTGAGGTGAGTAGACAGAAAGGC the PBM binding z-score was 3.35.
Work on CCAACTAGGTCAGAACAGGACAGTGAAGGATGAT yielded a PBM binding z-score of 1.08.
ATGTGTAGGTTAGCTGGGGTCATTCAGACTAGGC showed a PBM binding z-score of 6.24.
With CCTAGTAGGTCAGGAGGTCACACACCGGATATGA the PBM binding z-score was 4.92.
AATACAGGGTCATCGTAGGGCAGAGTACGCACAG showed a PBM binding z-score of 5.71.
For GCTAGTTGGTCAGTAAAAAGTCACACACCGGTCG, the PBM binding z-score was 0.0507.
ACTATTAGTTGACTTAGGACAACCGATACGACGC showed a PBM binding z-score of 0.499.
TAGCCTAGGTCATTGGGCAAGTATAGTACGCATC gave a PBM binding z-score of 2.09.
For GCGATTGGGGCAAAGCAGGTTACCATAAGGTTGG, the PBM binding z-score was 0.27.
In the case of ATCTCTAGGTAAGAAGTTCAGTGAAAGAGAGGAC, the PBM binding z-score was 0.919.
Work on CAGCCTAGGTCAGGGCCAATATAGGAGGAACGTT yielded a PBM binding z-score of 0.378.
Work on CCTAGCAGGCCAATCTGGGTCACCCAAGGCTTGA yielded a PBM binding z-score of 0.707.
